Bioassay records as filed in PubChem BioAssay.
CF NFkB block: inhibitors of cystic fibrosis induced NF-kB | inhibition, % at 5 µM | AID 588850 | KKLEB NF-kB-GFP reporter, PAF-induced, GFP fluorescence overnight | 360,000 tested, 0.86% active;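 active means at least 50% inhibition at 5 µM, scaled per plate between neutral and stimulator controls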;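 further: PAF is a Pseudomonas aeruginosa culture filtrate used as stimulus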
TWEAK Fn14 block: inhibitors of TWEAK-Fn14 interaction signaling | TWEAK-stimulated Fn14 reporter cells, luciferase luminescence, 8 h | inhibition, % at 10 µM | 360,000 tested, 2% active; in the data active means inhibition above about 50%
TROY signal inh: inhibitors of TROY-dependent NF-kB signaling; AID 1347056; Q293 LMP1-TROYcd NF-kB luciferase reporter, 4 h; inhibition, % at 10 µM; 360,000 tested, 0.98% active;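 active means compounds whose plate-normalised and pattern-corrected inhibition of the luciferase reporter signal at the single screening dose is 50% or more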
HIF-2a block: HIF-2a inhibition; 786-0 RCC cells HIF-2a reporter, luciferase luminescence, overnight; inhibition, % at 18.8 µM; 360,000 tested, 0.72% active; AID 624352;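 active means inhibition of the luminescence signal of 40% or more relative to plate controls, in a single-dose primary screen at 18.75 µM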
Peg3 prom inh: Peg3 promoter activity inhibition. HeLa PEG-Prom luciferase reporter, luminescence, overnight. inhibition, % at 20 µM. 360,000 tested, 1.7% active. AID 588405;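 active means inhibition of at least 50% at 20 µM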
KKLEB tox: CF airway cell cytotoxicity counter-screen | KKLEB CF airway cells viability, ATPlite luminescence, overnight; hits give low values; cells stimulated with P. aeruginosa culture filtrate | activity change (cytotoxicity), % at 5 µM | 360,000 tested, 0.36% active | AID 602141;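 active means corrected activity change at or below -50% at 5 µM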
CF NFkB conf: CF NF-kB inhibition confirmation, single concentration; shares compounds with CF NFkB block; inhibition, % at 5 µM; AID 602472; 1,300 tested, 64% active; KKLEB CF airway cells, PAF-induced NF-kB-GFP fluorescence, overnight; in the data active means inhibition above about 40%;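 further: stimulus PAF is a Pseudomonas aeruginosa filtrate and not platelet activating factor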
Mdm2 MdmX conf: confirmation of inhibitors of human Mdm2/MdmX interaction, set 2; shares compounds with HIF-2a block; SaOS-2 split-luciferase Mdm2/MdmX complementation, luminescence; inhibition, % at 8 µM; 740 tested, 99% active; AID 504601;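 active means mean inhibition of the luminescence signal across two replicates at or above 26 percent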
Target sequence (O15151 whole entry, looked up): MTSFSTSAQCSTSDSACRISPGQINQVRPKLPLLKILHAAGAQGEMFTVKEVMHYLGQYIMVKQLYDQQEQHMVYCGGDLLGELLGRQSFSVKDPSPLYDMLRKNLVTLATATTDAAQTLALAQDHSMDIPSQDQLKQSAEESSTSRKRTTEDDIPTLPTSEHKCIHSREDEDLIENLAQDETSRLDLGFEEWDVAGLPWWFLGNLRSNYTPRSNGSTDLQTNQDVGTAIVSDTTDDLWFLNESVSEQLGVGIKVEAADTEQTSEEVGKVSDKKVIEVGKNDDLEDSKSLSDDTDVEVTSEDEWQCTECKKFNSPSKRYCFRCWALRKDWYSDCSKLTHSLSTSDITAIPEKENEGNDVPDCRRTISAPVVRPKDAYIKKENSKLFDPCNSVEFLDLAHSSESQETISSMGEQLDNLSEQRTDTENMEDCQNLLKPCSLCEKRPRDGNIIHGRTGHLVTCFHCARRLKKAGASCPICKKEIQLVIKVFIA
Target sequence (Q00987 whole entry, looked up): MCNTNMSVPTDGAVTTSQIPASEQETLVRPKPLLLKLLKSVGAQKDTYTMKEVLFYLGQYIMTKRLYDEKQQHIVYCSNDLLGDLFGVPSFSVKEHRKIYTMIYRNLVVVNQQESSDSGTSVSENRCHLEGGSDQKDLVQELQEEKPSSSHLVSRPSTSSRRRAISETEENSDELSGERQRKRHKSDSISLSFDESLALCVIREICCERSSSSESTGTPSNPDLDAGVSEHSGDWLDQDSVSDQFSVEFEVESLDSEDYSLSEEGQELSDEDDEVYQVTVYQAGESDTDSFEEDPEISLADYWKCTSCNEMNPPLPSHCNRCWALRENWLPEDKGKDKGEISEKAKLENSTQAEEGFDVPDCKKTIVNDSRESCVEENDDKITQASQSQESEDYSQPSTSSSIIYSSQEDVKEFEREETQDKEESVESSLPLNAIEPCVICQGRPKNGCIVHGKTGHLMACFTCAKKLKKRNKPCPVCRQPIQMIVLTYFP
HIF-2a conf: HIF-2a inhibition, single concentration confirmation. AID 651580. 1,800 tested, 56% active. shares compounds with HIF-2a block. 786-0 RCC cells, HIF-2a luciferase reporter luminescence, overnight. inhibition, % at 18.8 µM;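 active means mean inhibition across four replicates of at least 40 percent at the single tested concentration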
HIF-1a counter: inhibits HIF-1a reporter, a counter-screen for HIF-2a inhibitors; shares compounds with HIF-2a block; AID 651589; inhibition, % at 18.8 µM; 1,800 tested, 72% active; MiaPaCa-2 HIF-1a luciferase reporter, desferoxamine, overnight;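 active means mean inhibition of the reporter signal across four replicates at the single tested dose of 50% or more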
Hits are given with their value; n = inactive; x = no result shown; ! = not active in a repeat. Compounds with a hit are over-represented: about 3.9% of the library has one in this group of screens.

SMILES | CF NFkB block | TWEAK Fn14 block | TROY signal inh | HIF-2a block | Peg3 prom inh | KKLEB tox | CF NFkB conf | HIF-2a conf | HIF-1a counter | others
CC(=O)Oc1ccccc1C(=O)C=Cc1cccc([N+](=O)[O-])c1 | 80.0 | 82.6 | n | 89.1 | 99.4 | n | n | 93.5 | 102.5
O=C1CN(C(=O)Cn2ncc(Cl)c(Cl)c2=O)c2ccccc2N1 | 93.5 | 94.3 | 70.2 | 96.0 | 102.6 | n | 55.5 | n | 105.5
c1ccc2c(c1)ccn1c(Cc3ccsc3)c(C3CCCCC3)nc21 | x | n | n | n | x | x | x | x | x
Cc1nn(C2CCS(=O)(=O)C2)c(Cl)c1/C=C/C(=O)OCC(=O)c1c[nH]c2ccccc12 (stereo unspecified) | n | n | n | n | n | n | x | x | x
CC(C)CC(c1nnnn1C(C)(C)C)N1CCN(Cc2ccccc2)CC1 (stereo unspecified) | n | n | n | n | n | n | x | x | x
O=[N+]([O-])c1ccc(N=Nc2ncc[nH]2)cc1 | 75 | 85 | n | n | 107 | n | x | x | x | Mdm2 MdmX conf=103
Cc1ccc(NC(=O)C2=C(c3ccccc3)S(=O)(=O)CCS2(=O)=O)cc1 | 96 | 88 | 74 | 81 | 109 | -72 | x | 81 | 102 | Mdm2 MdmX conf=103
COC(=O)C1=CN(c2ccc(OC)cc2OC)C(N)=C(C#N)C1c1ccccc1F (stereo unspecified) | x | x | x | n | x | x | x | x | x
COc1ccc2c(c1OC)C(=O)O[C@@H]2[C@H]1c2c(cc3c(c2OC)OCO3)CCN1C | n | n | n | n | n | n | x | x | x
CCOC(=O)C1CCN(C(=O)CN(c2cc(Cl)ccc2OC)S(=O)(=O)c2ccccc2)CC1 | n | n | n | n | n | n | x | x | x
Nc1ncnc(N2CCc3ccccc32)c1[N+](=O)[O-] | 83.4 | 84.1 | 61.0 | n | n | n | 98.3 | x | x | Mdm2 MdmX conf=92.7
CC(NCC(O)COc1ccc(S(=O)(=O)N2CCOCC2)cc1)c1ccccc1 (stereo unspecified) | n | n | n | n | n | n | x | x | x
CCCN(CCC)CCCNC(=O)CC(C(=O)N1CCc2ccccc21)n1ccnc1 (stereo unspecified) | n | n | n | n | n | n | x | x | x
CC1CCC(C(C)C)C(OC(=O)Cn2c(-c3ccc(Br)cc3)[n+](C)c3ccccc32)C1 (stereo unspecified) | 54.5 | 55.9! | n | n | 95.6! | -57.3! | x | x | x | Mdm2 MdmX conf=102.7
CCOC(=O)CS(=O)(=O)c1nc(-c2ccccc2)cc(C(F)(F)F)n1 | 78.7 | n | n | 89.3 | 105.2 | n | 59.5 | 81.6 | 65.0
COC(=O)c1cc(=O)n(Cc2cccs2)c(=Nc2ccc(F)cc2)s1 | 54.6 | 55.5 | n | 66.5 | 80.6 | n | n | n | 106.2
CCOc1ccc2c(c1)C(c1cccs1)=NNC(c1cccnc1)=N2 | n | n | n | n | n | n | x | x | x
O=C(COC(=O)c1ccc(Br)cc1)Nc1cccnc1Cl | n | n | n | n | n | n | x | x | x
Cc1cccc(N2CCN(C(=O)c3ccc(CS(=O)Cc4cccc(Cl)c4)o3)CC2)c1C (stereo unspecified) | n | n | n | n | n | n | x | x | x
COc1ccc(/C=C2\COc3ccccc3C2=O)c(OC)c1 | n | n | n | n | n | n | x | x | x
CC1CCN(CC(CS(=O)(=O)c2ccc([N+](=O)[O-])cc2)N2CCC(C)CC2)CC1 (stereo unspecified) | 96.5 | n | n | 92.8 | 108.2 | n | 88.0 | n | 106.9 | Mdm2 MdmX conf=103.2
Cn1c(=O)c(C(=O)NCc2ccccc2)c(O)c2ccccc21 | n | n | n | n | n | n | x | x | x
O=C(Nc1c(Cl)ccc2nsnc12)c1ccc([N+](=O)[O-])o1 | 86.8 | n | n | 60.4 | 89.7 | n | n | n | 99.9
COc1ccc2cc3c(N)nn(C(=O)c4ccc(Cl)c([N+](=O)[O-])c4)c3nc2c1 | 65.3 | 54.7 | n | n | n | n | n | x | x | Mdm2 MdmX conf=96.5
CC1=C(O)C(=O)OC1c1c(Cl)cccc1Cl (stereo unspecified) | n | n | n | n | n | n | x | x | x
SMILES | CF NFkB block | TWEAK Fn14 block | TROY signal inh | HIF-2a block | Peg3 prom inh | KKLEB tox | CF NFkB conf | HIF-2a conf | HIF-1a counter | others
CCN(c1ccccc1)S(=O)(=O)c1ccc(C(=O)Nc2cccc(NC(C)=O)c2)cc1 | n | n | n | n | n | n | x | x | x
Cc1ccc(C)c(N2CCN(C(=O)C3CCCN(c4ncnc5c4nc4n5CCCCC4)C3)CC2)c1 (stereo unspecified) | n | n | n | n | n | n | x | x | x
CC(C)[C@H](NC(=O)OC(C)(C)C)c1nnc(S(=O)(=O)Cc2c(F)cccc2Cl)o1 | 83.2 | n | n | 40.5 | 104.5 | n | 43.1 | n | n
C=C(C)[C@@H]1C2=CC(C(=O)OC)=C(C[C@H](C(=C)C)[C@H]3O[C@H]3C3=C[C@H]1OC3=O)O2 | 68.8 | 72.1 | n | 87.8 | 103.0 | n | n | 89.1 | 106.4
Cc1cccc(C(=O)NCCN2CCN(c3ccccc3)CC2)c1 | n | n | n | n | n | n | x | x | x
Cc1ccc(NC(=O)CN(C)C(=O)Cn2ncc(Cl)c(Cl)c2=O)cc1 | 68.3 | 95.7 | n | 96.6 | 102.4 | n | n | 100.0 | 105.8
N#Cc1c(N)n(CCOC(=O)c2cccc([N+](=O)[O-])c2)c2nc3ccccc3nc12 | n | n | n | n | n | n | x | x | x
N/C(=C\C(=O)c1cc(Cl)ccc1O)C(Cl)(Cl)Cl | 54.1 | 67.3 | n | n | n | n | n | x | x | Mdm2 MdmX conf=103.5
COc1ccc(OC)c(NC(=O)CSc2nnc(CNC(=O)c3cccs3)o2)c1 | n | n | n | n | n | n | x | x | x
COc1ccc(OC)c(S(=O)(=O)ON2C(=O)c3ccccc3C2=O)c1 | n | n | n | 56.9 | 54.1 | n | x | 59.6 | n
Cc1cc(=O)oc2cc(OCC(=O)Nc3nnc(CC(C)C)s3)ccc12 | n | n | n | n | n | n | x | x | x
COc1ccc(-c2cc(C(F)(F)F)nc(S(C)(=O)=O)n2)cc1 | 73.6 | 53.4 | n | 89.2 | 100.4 | n | 57.7 | n | 103.0 | Mdm2 MdmX conf=102.5
COc1cc(-c2cc(C(=O)Nc3cccc(S(=O)(=O)N(C)C)c3)c3ccccc3n2)cc(OC)c1OC | n | n | n | n | n | n | x | x | x
CC(=O)N(c1ccccc1C)C1CCCC1 | n | n | n | n | n | n | x | x | x
COc1cc(/C=C/C(=O)c2ccc([N+](=O)[O-])o2)ccc1O | 83.4 | 96.8 | 51.7 | 96.9 | 100.9 | n | n | 78.8 | 104.6
CC(C)CN=C(NS(=O)(=O)c1ccccc1)C(Cl)(Cl)Cl | 87.9 | 98.6 | 51.0 | 91.7 | 99.5 | n | 92.7 | 93.0 | 104.8
C#CCOCCOCCOCCNc1nc(N2CCN(C(=O)CCCCCCCCCCNC(=O)Cn3cc(CCCCCN)nn3)CC2)nc(N2CCN(C(=O)CCCCCCCCCCNC(=O)[C@H](CO)n3cc(CCCCCN)nn3)CC2)n1 | n | n | n | n | n | n | x | x | x
COc1ccc2cc3c(N)nn(C(=O)c4ccccc4[N+](=O)[O-])c3nc2c1 | 70.8 | 81.9 | n | n | n | n | 93.3 | x | x | Mdm2 MdmX conf=92.7
